Source: PubChem (National Center for Advancing Translational Sciences (NCATS))
HT1080 IDH1KD tx – qHTS for induction of synthetic lethality in tumor cells producing 2HG: qHTS for the HT-1080-IDH1KD cell line. 2% of 360,000 active. AID 686971, 2013. HT-1080 IDH1 knockdown viability, ATP luminescence, 48 h. Potency, µM (titrated, usually from 46.1 µM), inactives show at the top dose activity, negative = toxicity, usual class: cytotoxic;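 also: potency is read from the fitted curve at half-maximal effect; 0% = DMSO wells and -100% = cell-free medium wells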
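Using the IDH1-knockdown HT-1080 line run in the same batch and compound series as the NT line, viability after 48 h at 37 °C was determined by CellTiter-Glo luminescence and expressed as % activity.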
IL1B secr inh – qHTS for Inhibitors of Inflammasome Signaling: IL-1-beta AlphaLISA Primary Screen | THP-1 LPS/ATP IL-1B secretion, AlphaLISA, 16 h; hits give low values | activity change, % at 57.5 µM | 4.7% of 360,000 active; in the data active = activity change below about -50%; inconclusive = mostly about -30% to -49%
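THP-1 cells pretreated 1 hr with compounds (up to 57.5 uM final), then stimulated with LPS (250 ng/mL final) plus ATP (1.25 mM final); secreted IL-1B measured by AlphaLISA after 16 hr, decreased signal indicating inhibition.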
HT1080-NT tox – qHTS for induction of synthetic lethality in tumor cells producing 2HG: qHTS for the HT-1080-NT fibrosarcoma cell line; HT-1080-NT fibrosarcoma viability, CellTiter-Glo ATP luminescence, 48 h; Potency, µM (series often up to 46.1 µM), for inactives: at the top dose activity, negative = less viability, most hits filed as cytotoxic; 1.6% of 360,000 active; AID 686970, 2013;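 also: NT is the 2HG producing partner of a matched IDH1 knockdown line; potency is read from the fitted curve at half-maximal effect; 0% = DMSO-treated cells and -100% = media-only wells without cells; nearly all actives have a fitted effect of over 55% in size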
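Fibrosarcoma NT cells, 750 per well in 5% FBS RPMI, were exposed to compound for 48 hours. Viability: CellTiter-Glo luminescence.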
KB-V1 MDR tox – qHTS assay for MDR1-selective chemotherapeutics: Primary screen using the drug-selected MDR subline cells KB-V1 | KB-V1 MDR cells viability, CellTiter-Glo, 72 h | Potency, µM (series often up to 46.1 µM), actives largely listed as cytotoxic | 3.4% of 400,000 active | AID 1347076, 2019; also: potency is read from the fitted curve at half-maximal effect; nearly all actives have a fitted effect of over 60% in size
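KB-V1 cells (P-gp-expressing MDR subline of KB-3-1) in phenol-red-free DMEM with 10% FBS were exposed to library compounds over a concentration series for 72 h at 37 degrees C. Viability read by CellTiter-Glo luminescence; concentration-effect curves fitted after normalization.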
KB-3-1 tox – qHTS assay for MDR1-selective chemotherapeutics: Primary screen using the parental adenocarcinoma cell KB-3-1 | Potency, µM (titrated, usually from 46.1 µM), hits mostly cytotoxic | 1.4% of 400,000 active | KB-3-1 viability, CellTiter-Glo ATP luminescence, 72 h | AID 1347075, 2019; also: potency is read from the fitted curve at half-maximal effect; nearly all actives have a fitted effect of over 60% in size
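Cytotoxicity measured as CellTiter-Glo luminescence after 72 h at 37 C. Compound titrations were pinned onto drug-naive KB-3-1 parental adenocarcinoma cells grown in DMEM with 10% FBS, and normalized data fitted to concentration-response curves.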
* hit, by the source's call; i = inactive; u = inconclusive; x = not tested or not shown. Hits are enriched below; roughly 8.8% of the tested compounds scored in any of these assays. Unless noted, calls follow the shape of the dose curve; as a rule, active = well fitted curve in the direction sought with a large enough effect; inconclusive = small, poorly fitted or top-dose-only effect, or another doubt; inactive = no such curve, though single readings can be large; an effect the other way counts as inactive or inconclusive. Unless noted, % is scaled to controls: 0 for no effect and ±100 for the full control effect.

SMILES	HT1080 IDH1KD tx	IL1B secr inh	HT1080-NT tox	KB-V1 MDR tox	KB-3-1 tox
Cc1ccc(NC(=O)Cc2ccc(Cl)c(Cl)c2)cc1S(=O)(=O)N(C)C	-22%	-24	1%	2.6µM*	23µM*
O=S(=O)(c1ccccc1)n1ccc2ccccc21	-11%	27	-11%	i	i
CCN(C(=O)c1cc2c(s1)-c1c(C)cccc1OC2)c1cc(C)ccc1C	x	x	x	i	i
C=CCNc1nc2c(c(=O)[nH]c(=O)n2C)n1CCCc1ccccc1	5%	-26	-1%	i	i
O=C(c1ccc(Sc2cccc(Cl)c2)c([N+](=O)[O-])c1)N1CCN(c2ccccn2)CC1	-20%	-124*	-20%	u	i
Cc1cccc(C(=O)N/N=C/c2cc(Br)c(Br)o2)c1	0%	-55*	-22%	u	i
Cc1ccc(S(=O)(=O)N2CCCCC2)cc1NCC(=O)Nc1ccc(Br)cc1F	u	u	u	u	3.3µM*
C[C@@H]1CN([C@@H](C)CO)C(=O)CCCn2nncc2CO[C@H]1CN(C)C(=O)Nc1ccccc1F	8%	14	1%	i	i
COc1ccc(C(=O)/C=C/C(=O)N(Cc2ccc3c(c2)OCO3)C(C(=O)NC2CCCCC2)c2ccncc2)c(O)c1 (stereo not given)	u	u	-10%	2.1µM*	u
Cc1cc(Cl)ccc1OCCCC(=O)N1CCCCC1	-14%	-29	3%	i	i
COc1cc(OC)cc(-n2c(=O)c3sccc3n(Cc3ccc(F)cc3)c2=O)c1	x	x	x	i	i
Cc1cc(N2CCCC2=O)cc(C)c1S(=O)(=O)NCCOc1ccc(C(C)(C)C)cc1	u	-54*	u	u	u
CCCn1cc(S(=O)(=O)c2ccc(C)c(C)c2)c(=O)c2cc(F)c(N3CCC(C)CC3)cc21	x	x	x	i	i
OCC[C@@H]1C[C@H](O)[C@@H](O)[C@@]2(CCCCO2)O1	17%	48	16%	i	i
CCCCSC(=S)NC1CCS(=O)(=O)C1 (stereo not given)	u	-98*	-29%	i	i
CCCOC(=O)c1ccc(Oc2cn[nH]c2-c2ccc(OCC(=O)NN)cc2O)cc1	-15%	-10	0%	i	i
COc1ccc(C(=O)CCC(=O)Nc2cccnc2)cc1	20%	16	11%	i	i
Cc1cc([N+](=O)[O-])nn1Cc1ccc(C(=O)N/N=C/c2ccc(O)cc2O)cc1	2.1µM*	50	u	u	u
O=C(O)CCC(=O)N1CCc2c([nH]c3ccccc23)C1C(F)(F)F (stereo not given)	-14%	15	3%	u	i
C=CCN(c1ccccc1OC)S(=O)(=O)c1cccc(C(=O)OCC(=O)N2CC(C)OC(C)C2)c1 (stereo not given)	-29%	11	3%	4.1µM*	i
O=[N+]([O-])c1ccc(CN2CCCCCC2)s1	4%	0	4%	u	23µM*
COC(=O)C(Cc1c[nH]c2ccccc12)NC(=O)c1cc(-c2ccc(OC)c(OC)c2)oc1C (stereo not given)	-13%	-64*	-11%	i	i
CCc1ccc(-n2nc(C)c3c(C)cc(=O)n(CC(=O)N4CCCc5ccccc54)c32)cc1	x	x	x	i	i
CNC(=S)N/N=C/c1ccc(-c2cc([N+](=O)[O-])ccc2Cl)o1	-19%	-14	-14%	i	7.3µM*
N#C/C(=C\c1ccccc1)C(=O)Nc1sc2c(c1C(N)=O)CCC2	x	x	x	i	i
SMILES	HT1080 IDH1KD tx	IL1B secr inh	HT1080-NT tox	KB-V1 MDR tox	KB-3-1 tox
Cc1nc2c(C)cccn2c1C(=O)c1ccccc1	-3%	0	7%	26µM*	u
Cc1cc(C)c(S(=O)(=O)NCC(c2ccc(N(C)C)cc2)N2CCOCC2)c(C)c1 (stereo not given)	x	x	x	i	i
CN(C)C(CNC(=S)Nc1ccc(F)cc1)c1cccnc1 (stereo not given)	1%	17	-2%	i	i
Cc1c(Cl)cccc1NC(=O)Nc1nnc(N(C)Cc2ccccc2)s1	x	x	x	u	i
Cc1ccc(S(=O)(=O)Cn2nnnc2C(CC(C)C)N2CCN(C(=O)c3ccco3)CC2)cc1 (stereo not given)	-16%	-2	-5%	i	i
O=[N+]([O-])c1ccc(-c2nc(-c3ccncc3)no2)cc1	2%	x	-2%	18µM*	i
O=C(CN(Cc1ccccc1)S(=O)(=O)c1ccc2c(c1)OCCO2)Nc1ccc2c(c1)OCCO2	-24%	-53*	1%	u	i
COc1cc2c(cc1OC)CN(C(=O)CSc1nc3[nH]ncc3c(=O)n1-c1ccccc1)CC2	-12%	-17	-9%	i	i
CC(=O)N1N=C(c2ccc(NS(=O)(=O)c3ccccc3)cc2)CC1c1ccco1 (stereo not given)	5.2µM*	58	4.6µM*	i	u
Cc1cc(N(C)Cc2ccccc2)nc(-c2ccccc2)n1	u	23	-15%	u	u
CCC(C)NS(=O)(=O)c1ccc(S(=O)(=O)N2CCCC3(CCCCC3)C2)cc1 (stereo not given)	-29%	-13	-19%	3.7µM*	5.8µM*
CC(C)C(C(=O)NC1CCCC1)N1CCN(c2ncccc2C#N)CC1 (stereo not given)	15%	-11	12%	u	i
COc1ccc(NS(=O)(=O)c2cccs2)cc1S(=O)(=O)N1CCCCC1	-14%	7	-11%	u	u
CN(CCO)c1nc(N)c(C#N)c(CC#N)c1C#N	13%	56	2%	i	u
Cc1nc(-c2ccccn2)sc1C(=O)Nc1ccc(F)cc1	-20%	6	-26%	18µM*	u
CC(C)c1ccc(N2C(=NC(=O)C3CCCO3)SC3CS(=O)(=O)CC32)cc1 (stereo not given)	3%	16	-1%	u	i
Cc1ccc(COC(=O)NCc2cccnc2)cc1	13%	41	1%	i	i
FC(F)(F)c1cccc(Nc2cc(-c3ccccc3)nc3ncnn23)c1	4%	-5	7%	u	i
CC(OC(=O)CN1C(=O)NC2(CCCC2)C1=O)C(=O)Nc1cccc(Cl)c1 (stereo not given)	0%	i	6%	i	i
Cc1ccc(-c2cc3ncc(C(=O)c4cc([N+](=O)[O-])ccc4O)cn3n2)cc1	x	x	x	i	16µM*
Clc1ccc(Nc2ncnc3c2cnn3-c2ccccc2)cc1	-8%	-53*	-11%	u	i
CCN(CC)C(=O)C(Sc1nnnn1-c1ccc(O)cc1)c1ccccc1 (stereo not given)	3%	-74*	-1%	i	i
